# Screening results from PubChem BioAssay.
# Most compounds without a hit are left out; they make up all but 5.5% or so of the library.
# uPA surface inh: cell surface uPA generation inhibition; cell surface uPA generation assay, qHTS; Potency, µM (series often up to 38.3 µM), without a hit: at the top dose activity change, negative = inhibition, hits mostly inhibitors; 330,000 tested, 0.31% active; AID 540303; active means well fitted inhibition curve with a large enough effect; inconclusive means small, poorly fitted or top-dose-only effect; inactive means no such curve, though single readings can be large or run the other way; tested in mouse RAW 264.7 cells; further: on the % scale 0 is the no-effect control and ±100 the full control effect; nearly all actives have a fitted effect of over 55% in size
# a7 integrin act: activates integrin-mediated alleviation for muscular dystrophy; alpha7betagal myoblasts, beta-gal FDG fluorescence, 48 h; Potency, µM (highest dose often 38.3 µM), without a hit: at the top dose activation, most hits filed as activators; 350,000 tested, 0.064% active; AID 624291;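 further: 100% = response of the positive control SU9516; nearly all actives have a fitted effect of over 60% in size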
#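 Alpha7betagal+/- myoblasts (passage 13) were plated 16-24 hr, then exposed to compounds (1:260 dilution of DMSO stock) for 48 hours at 37C. After MPER lysis, β-galactosidase reporter activity was read as FDG fluorescence (ex 480/em 540) after 30 minutes.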
# BCR signal inh: blocks chronic active B-cell receptor signaling | ABC-DLBCL IkBa-CBG/CBR reporter, luminescence ratio, 4 h | Potency, µM (top dose mostly 46.1 µM), for inactives: at the top dose activity change, negative = inhibition, usual class: inhibitors | 340,000 tested, 0.05% active; active means well fitted inhibition curve with a large enough effect in the signal ratio, with a control signal flat, not every such curve was filed as active; inconclusive means small, poorly fitted or top-dose-only effect, or effect the other way, or a change in a side signal; the % refers to the signal ratio;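 further: plate controls were basal doxycycline-induced cells for no effect and cells given 10 µM MG132 for full effect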
#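 Cell line TMD8 (human ABC DLBCL), stably expressing tet-inducible CBG68-IkBa fusion and CBR; IMDM/0.5% FBS; cpd up to 46 uM; dox induction, 4 h, 37C/5% CO2; dual luminescence; green/red ratio; MG132 control.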
# Gal4-VP16 FLuc: Gal4-VP16 reporter inhibition counter-screen | 310,000 tested, 3.5% active | Drosophila S2 Gal4-VP16 UAS-luciferase, luminescence, 20 h | Potency, µM (titrated, usually from 53.6 µM), for the others: at the top dose activity, negative = inhibition, actives largely listed as inhibitors;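 further: Gal4-VP16 expression switched on by copper sulfate through the metallothionein promoter; on the % scale 0 is the no-effect control and ±100 the full control effect; nearly all actives have a fitted effect of over 50% in size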
# Mito fusion yeast: mitochondrial division inhibition or fusion activation; S. cerevisiae fusion-defective mutant growth rescue, CellTiterGlo 48 h; Potency, µM (doses to about 46.1 µM), for inactives: at the top dose growth rescue (activation), usual class: activators; 320,000 tested, 0.23% active; further: % of control where 0% means no effect; nearly all actives have a fitted effect of over 45% in size
#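 Yeast fusion mutant, YPEG (non-fermentable carbon), compound, 48 h at 37C non-permissive; CellTiterGlo added, 10 min RT, luminescence read. Rescued growth = division inhibition.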
# RORgamma inh: inhibitors of mouse ROR gamma transcriptional activity; P51450; Drosophila S2 Gal4-RORgamma UAS-luciferase reporter, 20 h; Potency, µM (doses to about 53.6 µM), for inactives: at the highest dose activity change, negative = inhibition, usual class: inhibitors; 310,000 tested, 5.4% active; further: on the % scale 0 is the no-effect control and ±100 the full control effect; nearly all actives have a fitted effect of over 60% in size
# Target sequence (P51450 whole entry, looked up, the tested form may be a part): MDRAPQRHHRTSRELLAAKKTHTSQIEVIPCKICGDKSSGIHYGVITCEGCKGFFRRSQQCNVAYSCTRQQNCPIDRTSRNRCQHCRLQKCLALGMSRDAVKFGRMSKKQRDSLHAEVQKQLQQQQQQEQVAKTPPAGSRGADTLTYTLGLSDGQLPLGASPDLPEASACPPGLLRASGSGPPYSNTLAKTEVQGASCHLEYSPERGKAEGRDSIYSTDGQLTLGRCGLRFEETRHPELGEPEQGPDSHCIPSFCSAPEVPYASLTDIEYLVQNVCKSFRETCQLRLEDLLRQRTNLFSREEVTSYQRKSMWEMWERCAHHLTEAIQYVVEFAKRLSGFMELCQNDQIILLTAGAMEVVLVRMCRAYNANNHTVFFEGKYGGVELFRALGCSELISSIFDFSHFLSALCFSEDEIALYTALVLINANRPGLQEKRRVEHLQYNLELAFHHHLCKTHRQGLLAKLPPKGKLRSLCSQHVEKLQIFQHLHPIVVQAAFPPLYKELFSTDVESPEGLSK
#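 Schneider cells (Drosophila), stable Gal4 DBD–ROR gamma + UAS-luc; 1 hr cmpd preincubation; Cu2+ induction 700 uM final; 20 hr ambient; luminescence.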
# An asterisk follows results filed as active; ? = inconclusive; . = not tested or not shown; ! = not confirmed by another sample; [ ] = remark or other dose. Unless noted, the call rests on the fitted dose curve; in most records, active means well fitted curve in the direction sought with a large enough effect; inconclusive means small, poorly fitted or top-dose-only effect, or another doubt; inactive means no such curve, though single readings can be large; an effect the other way counts as inactive or inconclusive. Potency means the concentration at half of the fitted maximal effect.
SMILES,uPA surface inh,a7 integrin act,BCR signal inh,Gal4-VP16 FLuc,Mito fusion yeast,RORgamma inh
O=C(NC(=S)Nc1ccccc1N1CCOCC1)c1ccc([N+](=O)[O-])cc1,1%,-14%,0%,?,-4%,8.9µM*
O=C(Nc1ccc(Cl)cc1)N(Cc1nc2ccccc2c(=O)[nH]1)Cc1cccs1,8%,-12%,?,?,27%,?
Cc1ccc2nc(NC(=S)NC(=O)c3ccco3)sc2c1,-4%,23%,?,3.5µM*,4%,0.28µM*
COc1ccc(N2CCCC2=N)c(OC)c1,5%,?,19%,-10%,-5%,14%
C[C@@]12C(=O)OC(=O)[C@]1(C)[C@H]1CC[C@@H]2O1,.,.,.,5µM*,.,-13%[2.98 µM]
CCCn1c(NC(=S)Nc2ccccc2)nc2ccccc21,2%,-46%,?,1.1µM*,-6%,1µM*
COc1ccc(COC(=O)N/N=C2/C[C@@H](O)[C@@H](O)[C@@H]3[C@@H]4C(=O)N([C@@H](C)c5ccccc5)C(=O)[C@H]4CC[C@H]23)cc1,.,.,.,-20%[10 µM],.,14%[10 µM]
C=CN1CCCC1=O,.,.,.,-3%,.,36%
Cc1ccc(C(=O)NC(=S)Nc2ccc(NC(=O)c3cccc(Cl)c3)cc2)cc1,-4%,-3%,-2%,10µM*,-5%,?
COc1ccc(OC)c(C2SCCN2S(C)(=O)=O)c1 (stereo not given),-3%,9%,11%,3%,1%,11µM*
CCOc1cccc(NC(=O)C2CC(=O)N(C)C(=Nc3ccc(F)cc3)S2)c1 (stereo not given),.,.,-1%,.,-1%,.
CC(=O)Oc1cc(-c2coc3cc(OC(C)=O)c(OC(C)=O)c(OC(C)=O)c3c2=O)cc(OC(C)=O)c1OC(C)=O,.,.,.,-14%,.,-27%
NC1=NCC(O)=C1c1nc2ccccc2[nH]1,7%,4%,?,9%,1%,11µM*
CCC1CCCCN1C(=S)NC(=O)c1ccc(F)c(S(=O)(=O)N2CCOCC2)c1 (stereo not given),-12%,-7%,-1%,1.6µM*,-11%,0.56µM*
COc1ccc(CCNC(=O)c2nn(C)c3c2CS(=O)(=O)c2ccccc2-3)cc1OC,?,4.5µM*,0%,-1%,-4%,-5%
O=C(c1ccc(N2CCOCC2)c([N+](=O)[O-])c1)N1CCCCC1,-2%,4%,-1%,0%,-1%,3%
S=C(NCCc1ccccc1)N1CCN(C23CC4CC(CC(C4)C2)C3)CC1,0%,-25%,7%,-11%,?,18%
Cc1ccc(CN(Cc2ccco2)C(=S)Nc2ccccc2C)cc1,-5%,?,5%,-72%,-9%,?
Cc1sc2ncnc(N[C@@H](Cc3ccccc3)C(=O)O)c2c1C,2%,0%,0%,-1%,-1%,27%
S=c1nc(-c2ccccc2)c(-c2ccccc2)n[nH]1,-6%,20%,?,-20%,20%,8.9µM*
S=C(NCCC(c1ccccc1)c1ccccc1)Nc1cccc(Cl)c1,3%,-11%,?,16µM*,-11%,5µM*
CCCCCC(=O)NC(=S)NC1C2CC3CC(C2)CC1C3 (stereo not given),0%,-39%,11%,7.9µM*,28%,2.2µM*
COc1cccc2cc(-c3nc4sc(C(=O)Nc5ccc(F)cc5F)c(C)c4c(=O)[nH]3)c(=O)oc12,.,.,0%,.,-14%,.
CC(C)C(=O)NC(=S)Nc1ccc(CN2CCOCC2)cc1,10%,17%,-9%,-10%,-1%,?
CCCCSc1nnc(-c2ccccc2)c2ccccc12,-6%,-36%,?,13µM*,27%,70%
COc1cccc(C(=O)CC(=O)C(=O)Nc2cc(OC)ccc2OC)c1,0%,-19%,?,?,2%,11µM*
Cc1ccc(-c2cc(C(=O)NC3=NCCS3)c3ccccc3n2)cc1C,-4%,37%,?,11µM*,-2%,10µM*
